Binding signal data for 1 sequence are collected here from article PMC7862700, “An all-to-all approach to the identification of sequence-specific readers for epigenetic DNA modifications on cytosine”.

Experiment in all cases: DAPPL (digital affinity profiling via proximity ligation, sequencing); 10 mM Tris-HCl pH 7.5, 50 mM NaCl, 1 mM DTT, 4% glycerol, room temperature, 30 min; GST-TFs on glutathione beads, 16-mer random dsDNA library, 0.1% formaldehyde crosslink after washing; high values mean tight binding
One test addresses T1, FEV (Homo sapiens, UniProt Q99581 1-238).
T1 sequence: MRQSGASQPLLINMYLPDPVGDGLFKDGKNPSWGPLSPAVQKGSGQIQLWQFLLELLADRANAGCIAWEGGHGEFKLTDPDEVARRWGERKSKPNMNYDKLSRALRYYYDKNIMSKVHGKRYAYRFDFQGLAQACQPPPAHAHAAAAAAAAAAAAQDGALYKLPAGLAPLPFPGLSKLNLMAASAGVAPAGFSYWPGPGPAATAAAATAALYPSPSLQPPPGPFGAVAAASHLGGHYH
The note with it: protein: recombinant; tags: N-terminal GST; dsDNA, one strand shown. The gist of the method:
(§1)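 Each value of binding signal is a hexamer's read frequency for a factor divided by the same hexamer's frequency in the tag-only sample. Barcoded, bead-captured GST fusions of human transcription factors made in yeast were pooled with that sample and incubated with 200 nmole of a random double-stranded 16-mer DNA library in Tris/NaCl/DTT/glycerol buffer at room temperature for 30 min. Washing, 0.1% formaldehyde crosslinking, proximity ligation, PCR and Illumina NextSeq500 sequencing followed.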

The target in a further test is ETV5 (Homo sapiens, UniProt P41161 1-510). The note with it: protein: recombinant; tags: N-terminal GST; dsDNA, one strand shown. The gist of the method: as §1
Sequence of ETV5 (P41161 whole entry): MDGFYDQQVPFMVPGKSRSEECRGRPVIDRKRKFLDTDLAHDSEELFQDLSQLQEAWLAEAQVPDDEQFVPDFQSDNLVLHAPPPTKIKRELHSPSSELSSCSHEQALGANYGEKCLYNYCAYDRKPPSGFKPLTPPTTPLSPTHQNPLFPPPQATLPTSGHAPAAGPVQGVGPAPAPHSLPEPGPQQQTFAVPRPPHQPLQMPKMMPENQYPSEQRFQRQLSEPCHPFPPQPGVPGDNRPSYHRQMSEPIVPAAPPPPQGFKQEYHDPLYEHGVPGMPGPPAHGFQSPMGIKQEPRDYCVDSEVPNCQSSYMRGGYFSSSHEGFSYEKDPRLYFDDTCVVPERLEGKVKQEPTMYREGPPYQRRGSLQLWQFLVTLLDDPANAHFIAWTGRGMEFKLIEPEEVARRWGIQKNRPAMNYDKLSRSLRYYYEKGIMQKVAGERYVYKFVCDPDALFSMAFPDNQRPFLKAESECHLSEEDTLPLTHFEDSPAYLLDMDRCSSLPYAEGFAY
For the next test, the target named is HSF1 (Homo sapiens, UniProt Q00613 1-529). The following applies: protein: recombinant; tags: N-terminal GST; chain copies: 3; dsDNA, one strand shown. In a few lines: as §1
Sequence of HSF1 (Q00613 whole entry): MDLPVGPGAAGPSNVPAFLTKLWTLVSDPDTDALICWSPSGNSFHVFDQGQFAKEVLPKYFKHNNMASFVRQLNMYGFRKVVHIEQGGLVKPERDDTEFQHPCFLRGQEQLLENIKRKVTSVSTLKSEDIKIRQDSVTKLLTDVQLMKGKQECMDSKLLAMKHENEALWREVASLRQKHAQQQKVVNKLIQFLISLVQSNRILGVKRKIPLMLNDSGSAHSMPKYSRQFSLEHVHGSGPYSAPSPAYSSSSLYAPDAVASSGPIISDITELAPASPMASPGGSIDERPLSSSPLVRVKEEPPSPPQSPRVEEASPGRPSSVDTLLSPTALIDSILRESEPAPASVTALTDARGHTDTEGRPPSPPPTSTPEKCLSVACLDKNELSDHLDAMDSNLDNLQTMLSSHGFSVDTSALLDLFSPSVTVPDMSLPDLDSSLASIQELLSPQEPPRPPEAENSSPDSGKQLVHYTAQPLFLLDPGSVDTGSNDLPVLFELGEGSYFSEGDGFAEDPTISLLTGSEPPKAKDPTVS
The next test has as its target T2, SPIC (Homo sapiens, UniProt Q8N5J4 1-248).
T2 sequence: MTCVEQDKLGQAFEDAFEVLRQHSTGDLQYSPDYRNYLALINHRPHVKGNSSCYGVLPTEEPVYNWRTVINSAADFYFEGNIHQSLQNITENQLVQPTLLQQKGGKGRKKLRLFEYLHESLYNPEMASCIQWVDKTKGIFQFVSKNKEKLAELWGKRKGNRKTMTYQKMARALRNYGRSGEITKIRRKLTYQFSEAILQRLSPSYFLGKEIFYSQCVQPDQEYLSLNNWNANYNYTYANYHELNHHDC
The following applies: protein: recombinant; tags: N-terminal GST; dsDNA, one strand shown. In a few lines:
as §1

The next test concerns the target ELF4 (Homo sapiens, UniProt Q99607 1-663). The note with it: protein: recombinant; tags: N-terminal GST; dsDNA, one strand shown. The gist of the method:
as §1

Another test deals with T3, ELK4 (Homo sapiens, UniProt P28324-2 1-405).
T3 sequence: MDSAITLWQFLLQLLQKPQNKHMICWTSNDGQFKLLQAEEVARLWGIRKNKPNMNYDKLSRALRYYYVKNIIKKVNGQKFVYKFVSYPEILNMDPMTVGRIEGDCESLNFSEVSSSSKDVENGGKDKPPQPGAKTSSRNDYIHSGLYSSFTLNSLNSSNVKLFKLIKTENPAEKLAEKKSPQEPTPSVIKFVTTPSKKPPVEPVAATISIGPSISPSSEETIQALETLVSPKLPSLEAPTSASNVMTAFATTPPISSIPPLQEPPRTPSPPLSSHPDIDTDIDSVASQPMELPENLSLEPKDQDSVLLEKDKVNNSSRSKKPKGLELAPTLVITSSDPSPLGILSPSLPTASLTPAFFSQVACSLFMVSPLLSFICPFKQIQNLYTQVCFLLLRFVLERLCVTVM
The note with it: protein: recombinant; tags: N-terminal GST; dsDNA, one strand shown. The gist of the method: as §1

For a further test, the target named is T4, ETV2 (Homo sapiens, UniProt O00321 1-342).
T4 sequence: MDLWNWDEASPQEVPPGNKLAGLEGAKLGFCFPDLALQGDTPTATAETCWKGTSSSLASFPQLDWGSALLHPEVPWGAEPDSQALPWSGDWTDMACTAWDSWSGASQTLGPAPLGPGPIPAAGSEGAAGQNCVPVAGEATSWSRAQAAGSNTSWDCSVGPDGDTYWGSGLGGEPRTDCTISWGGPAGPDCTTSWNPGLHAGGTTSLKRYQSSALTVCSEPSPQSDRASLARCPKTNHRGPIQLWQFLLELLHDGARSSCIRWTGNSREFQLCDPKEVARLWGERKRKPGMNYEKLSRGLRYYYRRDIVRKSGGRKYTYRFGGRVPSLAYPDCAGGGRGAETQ
The following applies: protein: recombinant; tags: N-terminal GST; dsDNA, one strand shown. The gist of the method: as §1

Another test has as its target T5, ELF3 (Homo sapiens, UniProt P78545 1-371).
T5 sequence: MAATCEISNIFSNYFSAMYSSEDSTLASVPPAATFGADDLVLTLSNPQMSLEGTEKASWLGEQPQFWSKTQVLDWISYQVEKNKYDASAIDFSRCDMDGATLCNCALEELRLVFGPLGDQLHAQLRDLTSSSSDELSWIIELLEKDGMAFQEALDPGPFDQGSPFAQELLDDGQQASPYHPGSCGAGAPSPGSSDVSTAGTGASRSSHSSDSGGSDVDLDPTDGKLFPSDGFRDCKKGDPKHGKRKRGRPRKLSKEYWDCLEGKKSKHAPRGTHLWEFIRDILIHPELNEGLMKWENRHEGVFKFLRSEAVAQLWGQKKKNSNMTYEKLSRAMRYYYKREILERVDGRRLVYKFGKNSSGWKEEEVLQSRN
The note with it: protein: recombinant; tags: N-terminal GST; dsDNA, one strand shown. The gist of the method: as §1

The next test deals with CRX (Homo sapiens, UniProt O43186 1-299). The following applies: protein: recombinant; tags: N-terminal GST; dsDNA, one strand shown. In a few lines:
as §1

In the next test the target is ETV1 (Homo sapiens, UniProt P50549 1-477). The note with it: protein: recombinant; tags: N-terminal GST; dsDNA, one strand shown. In a few lines:
as §1

The target of a further test is T6, ERF (Homo sapiens, UniProt P50548 1-548).
T6 sequence: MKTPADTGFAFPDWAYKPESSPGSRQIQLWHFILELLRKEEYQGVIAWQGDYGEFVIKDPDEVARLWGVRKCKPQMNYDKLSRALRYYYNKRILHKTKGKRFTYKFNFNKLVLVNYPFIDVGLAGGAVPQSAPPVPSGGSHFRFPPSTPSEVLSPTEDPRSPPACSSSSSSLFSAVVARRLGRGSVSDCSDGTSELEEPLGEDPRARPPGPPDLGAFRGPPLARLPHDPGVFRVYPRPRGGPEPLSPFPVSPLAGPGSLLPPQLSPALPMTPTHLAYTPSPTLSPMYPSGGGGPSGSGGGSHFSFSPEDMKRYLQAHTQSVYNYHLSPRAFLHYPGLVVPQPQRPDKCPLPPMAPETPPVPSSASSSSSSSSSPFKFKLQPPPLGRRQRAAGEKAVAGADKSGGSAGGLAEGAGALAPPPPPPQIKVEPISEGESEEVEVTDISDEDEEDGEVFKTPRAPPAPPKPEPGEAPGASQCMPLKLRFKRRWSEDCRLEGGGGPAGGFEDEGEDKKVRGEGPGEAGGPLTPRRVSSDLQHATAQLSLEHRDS
The note with it: protein: recombinant; tags: N-terminal GST; dsDNA, one strand shown. The gist of the method: as §1

Another test addresses T7, ETV3L (Homo sapiens, UniProt Q6ZN32 1-361).
T7 sequence: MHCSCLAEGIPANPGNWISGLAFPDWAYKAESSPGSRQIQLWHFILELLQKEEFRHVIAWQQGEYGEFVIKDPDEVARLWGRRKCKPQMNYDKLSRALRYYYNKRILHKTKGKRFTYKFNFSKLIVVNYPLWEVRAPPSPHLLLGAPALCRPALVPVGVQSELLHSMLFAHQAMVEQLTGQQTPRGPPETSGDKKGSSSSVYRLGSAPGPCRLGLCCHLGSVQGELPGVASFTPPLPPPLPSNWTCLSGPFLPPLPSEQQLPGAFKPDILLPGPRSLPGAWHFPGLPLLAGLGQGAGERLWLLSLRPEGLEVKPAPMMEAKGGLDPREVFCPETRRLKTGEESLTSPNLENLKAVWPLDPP
The note with it: protein: recombinant; tags: N-terminal GST; dsDNA, one strand shown. In a few lines: as §1

For another test, the target named is T8, ETS2 (Homo sapiens, UniProt P15036 1-469).
T8 sequence: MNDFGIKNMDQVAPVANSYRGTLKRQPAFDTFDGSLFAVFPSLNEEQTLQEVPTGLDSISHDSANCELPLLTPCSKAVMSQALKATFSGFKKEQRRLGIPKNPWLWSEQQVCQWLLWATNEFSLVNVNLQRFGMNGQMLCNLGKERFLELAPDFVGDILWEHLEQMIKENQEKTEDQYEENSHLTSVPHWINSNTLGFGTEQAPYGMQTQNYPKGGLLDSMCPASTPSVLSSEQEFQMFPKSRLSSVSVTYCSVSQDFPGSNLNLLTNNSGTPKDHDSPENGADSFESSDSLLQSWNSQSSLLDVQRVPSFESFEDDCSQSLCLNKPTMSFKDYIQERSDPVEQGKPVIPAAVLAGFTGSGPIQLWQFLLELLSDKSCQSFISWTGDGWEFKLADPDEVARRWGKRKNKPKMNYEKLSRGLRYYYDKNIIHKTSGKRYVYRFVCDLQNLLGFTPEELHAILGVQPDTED
The note with it: protein: recombinant; tags: N-terminal GST; dsDNA, one strand shown. In a few lines:
as §1

The target of another test is T9, SPDEF (Homo sapiens, UniProt O95238 1-335).
T9 sequence: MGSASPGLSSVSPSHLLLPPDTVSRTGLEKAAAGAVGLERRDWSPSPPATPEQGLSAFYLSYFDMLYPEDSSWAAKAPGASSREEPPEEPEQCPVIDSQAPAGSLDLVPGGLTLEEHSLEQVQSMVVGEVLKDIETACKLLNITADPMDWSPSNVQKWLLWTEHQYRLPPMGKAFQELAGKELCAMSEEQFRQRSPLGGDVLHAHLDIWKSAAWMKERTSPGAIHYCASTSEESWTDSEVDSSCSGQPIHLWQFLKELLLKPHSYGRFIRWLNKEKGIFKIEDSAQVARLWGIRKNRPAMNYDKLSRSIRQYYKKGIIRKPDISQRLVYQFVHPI
The note with it: protein: recombinant; tags: N-terminal GST; dsDNA, one strand shown. In a few lines: as §1

The next test concerns the target T10, ETV7 (Homo sapiens, UniProt Q9Y603 1-341).
T10 sequence: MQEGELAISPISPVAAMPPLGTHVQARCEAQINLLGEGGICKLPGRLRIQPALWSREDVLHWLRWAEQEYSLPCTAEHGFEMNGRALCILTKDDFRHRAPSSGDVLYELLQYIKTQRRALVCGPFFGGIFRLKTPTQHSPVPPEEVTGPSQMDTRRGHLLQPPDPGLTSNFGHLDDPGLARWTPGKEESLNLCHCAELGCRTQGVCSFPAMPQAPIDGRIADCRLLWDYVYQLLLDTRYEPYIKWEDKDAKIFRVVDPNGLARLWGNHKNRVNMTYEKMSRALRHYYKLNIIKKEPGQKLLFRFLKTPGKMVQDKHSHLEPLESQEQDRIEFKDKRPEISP
The note with it: protein: recombinant; tags: N-terminal GST; dsDNA, one strand shown. The gist of the method: as §1

In a further test the target is T11, ELF5 (Homo sapiens, UniProt Q9UKW6-2 1-255).
T11 sequence: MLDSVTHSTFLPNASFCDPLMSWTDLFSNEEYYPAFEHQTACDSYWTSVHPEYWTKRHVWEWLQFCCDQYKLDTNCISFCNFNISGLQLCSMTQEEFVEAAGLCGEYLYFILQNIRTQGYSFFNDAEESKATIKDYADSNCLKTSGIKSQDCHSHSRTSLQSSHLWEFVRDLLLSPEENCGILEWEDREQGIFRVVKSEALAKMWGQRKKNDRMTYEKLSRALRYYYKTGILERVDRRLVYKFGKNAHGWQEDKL
The following applies: protein: recombinant; tags: N-terminal GST; dsDNA, one strand shown. The gist of the method:
as §1

In another test the target is T12, ETV3 (Homo sapiens, UniProt P41162-2 1-143).
T12 sequence: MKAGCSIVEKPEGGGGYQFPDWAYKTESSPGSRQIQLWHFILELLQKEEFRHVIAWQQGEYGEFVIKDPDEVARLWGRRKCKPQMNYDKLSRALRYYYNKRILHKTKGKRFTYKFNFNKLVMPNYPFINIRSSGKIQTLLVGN
The note with it: protein: recombinant; tags: N-terminal GST; dsDNA, one strand shown. The gist of the method:
as §1

A further test concerns the target ETV6 (Homo sapiens, UniProt P41212 1-452). The note with it: protein: recombinant; tags: N-terminal GST; dsDNA, one strand shown. The gist of the method:
as §1

Sequence of CRX (O43186 whole entry): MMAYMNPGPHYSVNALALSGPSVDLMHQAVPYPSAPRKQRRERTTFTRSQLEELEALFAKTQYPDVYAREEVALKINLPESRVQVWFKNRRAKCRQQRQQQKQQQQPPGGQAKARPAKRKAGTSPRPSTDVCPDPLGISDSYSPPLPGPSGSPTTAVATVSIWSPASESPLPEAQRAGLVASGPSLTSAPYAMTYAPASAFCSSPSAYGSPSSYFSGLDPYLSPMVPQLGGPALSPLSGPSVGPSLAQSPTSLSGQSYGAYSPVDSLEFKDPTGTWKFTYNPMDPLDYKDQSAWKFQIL
Sequence of ETV1 (P50549 whole entry): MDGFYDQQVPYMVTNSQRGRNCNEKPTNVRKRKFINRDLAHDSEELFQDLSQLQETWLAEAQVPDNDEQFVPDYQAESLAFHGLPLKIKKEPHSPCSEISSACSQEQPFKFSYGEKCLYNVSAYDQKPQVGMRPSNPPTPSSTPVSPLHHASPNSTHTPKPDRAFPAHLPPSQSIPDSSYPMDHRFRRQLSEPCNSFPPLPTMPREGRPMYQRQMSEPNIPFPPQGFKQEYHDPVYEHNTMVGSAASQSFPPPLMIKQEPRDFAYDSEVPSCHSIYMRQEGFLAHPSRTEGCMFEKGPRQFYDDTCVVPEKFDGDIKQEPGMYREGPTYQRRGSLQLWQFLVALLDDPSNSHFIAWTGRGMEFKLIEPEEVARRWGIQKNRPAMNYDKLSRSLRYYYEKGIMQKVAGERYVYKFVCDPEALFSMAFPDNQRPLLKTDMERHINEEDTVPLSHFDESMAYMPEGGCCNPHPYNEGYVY
Sequence of ELF4 (Q99607 whole entry): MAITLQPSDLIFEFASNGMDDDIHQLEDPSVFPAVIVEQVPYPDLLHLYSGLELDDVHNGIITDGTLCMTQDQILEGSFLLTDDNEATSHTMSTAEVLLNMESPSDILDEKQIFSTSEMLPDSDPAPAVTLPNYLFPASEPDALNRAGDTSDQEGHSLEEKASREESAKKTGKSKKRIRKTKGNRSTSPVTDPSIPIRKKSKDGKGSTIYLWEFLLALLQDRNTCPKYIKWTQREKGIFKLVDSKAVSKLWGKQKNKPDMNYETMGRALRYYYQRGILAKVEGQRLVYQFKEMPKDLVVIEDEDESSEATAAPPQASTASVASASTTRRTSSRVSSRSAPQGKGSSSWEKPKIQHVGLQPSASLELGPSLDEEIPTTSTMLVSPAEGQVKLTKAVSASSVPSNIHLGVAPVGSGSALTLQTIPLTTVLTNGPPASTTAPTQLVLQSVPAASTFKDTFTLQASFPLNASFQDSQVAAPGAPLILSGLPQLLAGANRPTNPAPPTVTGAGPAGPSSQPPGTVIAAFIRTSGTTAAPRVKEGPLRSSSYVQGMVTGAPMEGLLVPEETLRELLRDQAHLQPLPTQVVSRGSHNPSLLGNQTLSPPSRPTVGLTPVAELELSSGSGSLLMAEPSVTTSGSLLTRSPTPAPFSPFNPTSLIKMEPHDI
Sequence of ETV6 (P41212 whole entry): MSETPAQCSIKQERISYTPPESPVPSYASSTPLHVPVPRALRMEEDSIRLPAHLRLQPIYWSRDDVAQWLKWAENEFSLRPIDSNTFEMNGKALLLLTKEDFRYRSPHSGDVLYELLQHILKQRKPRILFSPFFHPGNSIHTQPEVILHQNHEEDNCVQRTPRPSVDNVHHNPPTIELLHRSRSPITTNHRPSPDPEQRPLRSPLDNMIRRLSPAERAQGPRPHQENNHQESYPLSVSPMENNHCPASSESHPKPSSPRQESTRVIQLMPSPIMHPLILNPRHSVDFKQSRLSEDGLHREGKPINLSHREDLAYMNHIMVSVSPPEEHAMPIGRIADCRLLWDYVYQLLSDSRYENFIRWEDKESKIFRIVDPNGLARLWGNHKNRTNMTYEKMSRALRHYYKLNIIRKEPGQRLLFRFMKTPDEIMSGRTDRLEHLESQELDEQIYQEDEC

Take ATTTAG: the binding signal with FEV was 1.08 fold enrichment (6-mer frequency, TF over GST control); in the test with ETV5, 1.06 fold enrichment (6-mer frequency, TF over GST control); with HSF1, 1.37 fold enrichment (6-mer frequency, TF over GST control); with SPIC it was 1.2 fold enrichment (6-mer frequency, TF over GST control); with ELF4, 1.05 fold enrichment (6-mer frequency, TF over GST control); in the test with ELK4, 1.17 fold enrichment (6-mer frequency, TF over GST control). The binding signal was 1.3 fold enrichment (6-mer frequency, TF over GST control) with ETV2; 1.17 fold enrichment (6-mer frequency, TF over GST control) with ELF3; 1.66 fold enrichment (6-mer frequency, TF over GST control) in the test with CRX; 1.11 fold enrichment (6-mer frequency, TF over GST control) with ETV1; 1.22 fold enrichment (6-mer frequency, TF over GST control) in the test with ERF; 1.15 fold enrichment (6-mer frequency, TF over GST control) with ETV3L. Moreover, the binding signal is 1.07 fold enrichment (6-mer frequency, TF over GST control) with ETS2; 1.13 fold enrichment (6-mer frequency, TF over GST control) with SPDEF; 1.07 fold enrichment (6-mer frequency, TF over GST control) with ETV7; 1.04 fold enrichment (6-mer frequency, TF over GST control) with ELF5; 1.12 fold enrichment (6-mer frequency, TF over GST control) in the test with ETV3; 1.21 fold enrichment (6-mer frequency, TF over GST control) in the test with ETV6.
